This is an account of results in PubChem BioAssay AID372 (MTDP, 2006).

Out of some 100,000 compounds screened, about 770 (0.77%) were called active. The sample as a whole holds a higher share of actives than the screen did. A number with no mark means an inactive call. Cut-off read from the data, not from the text of the source: active = inhibition above about 50%; inactive = the rest.

The experiment has as its target Gag-Pol polyprotein (Human immunodeficiency virus type 1 group M subtype B (isolate HXB2)) (UniProt P04585). Briefly: RNase H inhibition, HIV 1 Gag Pol polyprotein, FRET biochemical assay, screening (AID 372). To be noted: HIV-1 RT RNase H, FRET RNA/DNA substrate fluorescence; at 10 µM; active compounds read high.
On to `CCN(CC)C(=O)CSc1nc(-c2ccccc2)c(-c2ccccc2)o1`, for which the inhibition is 15%.
Regarding `O=C1NC(=O)N(c2cccc(F)c2)C(=O)/C1=C/c1cccn1-c1ccc(Br)cc1`, the inhibition was 54% (active).
For `Cc1ccc(C)c(OCCOc2cccc(/C=C3\SC(=S)NC3=O)c2)c1` the value was 54% (active); for `CN(C(=O)c1ccc(Cl)cc1Cl)c1ccccc1`, 1%.
Regarding `N#C/C(=C/c1ccc(OCc2ccc(C(=O)O)cc2)cc1)C(=O)Nc1ccccc1`, the inhibition is 0%.
For the compound `CCOc1ccccc1OCCCCOc1c(Cl)cc(C)cc1Cl`, the inhibition was 23%.
The value for `Cc1ccc(N2C(=O)NC(=O)/C(=C/c3ccc(O)c(O)c3)C2=O)cc1` was 33%; that for `O=C(/C=C/c1ccccc1)NC(=S)Nc1ccc(NC(=O)c2ccccc2)cc1` was 9%; that for `COc1ccc(C2CC(c3ccc(Cl)cc3)=NN2c2nc(-c3ccc(C)cc3)cs2)cc1OC` (stereo unspecified) was 3%.
For `CC1CCN(C2(O)C(=O)Nc3ccc(Br)cc32)CC1` (stereo unspecified) the value was 14%.
Take `O=C(/C=C/c1ccc(-c2ccc(Cl)cc2Cl)o1)c1ccc(F)cc1`: the inhibition is 27%.
Take `COc1ccc2ccccc2c1/C=C1/C(=O)NC(=O)N(Cc2ccco2)C1=O`: the inhibition is 50% (active).
For the compound `COc1ccc(-c2ccccc2)cc1NCc1ccc(C)s1`, the inhibition was 17%.
On to `CCc1ccc(-c2nc(-c3ccccn3)no2)cc1`, for which the inhibition is 15%.
As to `COc1ccccc1CC(=O)Nc1ccc(F)cc1`, the inhibition is 10%.
Take `COc1ccc(S(=O)(=O)N(CC(=O)NCc2ccccc2)Cc2ccccc2)cc1`: the inhibition is 10%.
For `O=C1NN(c2ccccc2)C(=O)/C1=C/c1ccc(-c2cccc([N+](=O)[O-])c2)o1`, the inhibition is 31%.
The value for `COc1ccccc1-c1c(C(F)(F)F)oc2c(CN(C)C)c(O)ccc2c1=O` was 24%.
The value for `Cc1c(NC(=O)c2cc([N+](=O)[O-])ccc2Cl)cccc1-c1nc2ccccc2s1` was 6%; that for `COc1ccc(C(=O)Nc2ccc(-c3nc4cc(C)c(C)cc4o3)cc2)cc1Cl` was 51% (active).
For `COC(=O)C1=C(C)NC(C)=C(C(=O)OC)C1c1cn(-c2ccccc2)nc1-c1ccco1` the value was 4%; for `CC(C)(C)c1ccc(S(=O)(=O)N=C2C=CC(=O)C=C2)cc1`, 20%; for `O=C(N/N=C/c1cc([N+](=O)[O-])ccc1Cl)c1ccc(O)c(O)c1`, 63% (active).
For `CCCOC(=O)CSc1nc(C)cc(C)c1C#N`, the inhibition is 10%.
As for `COC(=O)C1=C(C(=O)OC)SC(=C2C(=S)C(C)(C)Nc3ccc(C(c4ccccc4)(c4ccccc4)c4ccccc4)cc32)S1`, the inhibition is 53% (active).
In the case of `CC(C)(C)c1ccc(C(=O)Nc2ccc(NC(=O)c3sc4ccccc4c3Cl)cc2)cc1`, the inhibition was 24%.

As a reminder, the inhibition is the drop in the measured response relative to a control, in per cent.
